iPSC survival up = hiPSC single-cell survival enhancement; survival enhancement, % at 20 µM; 360,000 tested, 0.044% active; ATPlite luminescence; 100% = ROCK inhibitor wells, 0% = DMSO; in the data active = survival enhancement above about 18%;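 also: cells exposed to compounds for 16 hours before the ATP read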
ARNT TACC3 PPI = disrupts binding between human ARNT and TACC3; Q9Y6A5; AlphaScreen His-ARNT PAS-B/GST-TACC3 binding, luminescence; TACC3 fragment carries E629A point mutation; inhibition, % at 9.99 µM; 390,000 tested, 0.66% active; AID 623870;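 active = mean inhibition of replicates at least 50% and at least half of replicates each reaching 50%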
GSIS activator = GLuc luminescence reporter in INS-1E cells, primary screen for activators of glucose-dependent secretion of insulin. activation, % at 16.6 µM. INS-1E GLuc reporter insulin secretion, 2-3 h. AID 743287. 370,000 tested, 0.61% active;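 active = lowest replicate activation of at least 40%, so every replicate reaches that level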
ABCB6 inh 2 = blocks the human ABCB6 transporter | AID 602162 | Q9NP58 | fluorescence ratio to DMSO, % at 10 µM | 360,000 tested, 0.19% active | K562-ABCB6 porphyrin accumulation, flow cytometry, 1 h; stronger effect = lower value;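 active = fluorescence ratio to DMSO below 75%, the collection mean minus 3 SD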;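 also: signal is porphyrin accumulated inside mitochondria; lower ratio means ABCB6 inhibition with less porphyrin fluorescence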
CendR NRP1 mod = alters CendR peptide binding to human NRP-1; O14786; FAM-RPARPAR peptide binding to NRP-1, fluorescence polarization; inhibition, % at 25 µM; 360,000 tested, 0.85% active;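 active = inhibition or corrected inhibition above about 18%, plus a signal ratio from 0.5 to 1.5, limit read from the data, passing the limit was not always enough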
Target sequence (O14786 whole entry, looked up): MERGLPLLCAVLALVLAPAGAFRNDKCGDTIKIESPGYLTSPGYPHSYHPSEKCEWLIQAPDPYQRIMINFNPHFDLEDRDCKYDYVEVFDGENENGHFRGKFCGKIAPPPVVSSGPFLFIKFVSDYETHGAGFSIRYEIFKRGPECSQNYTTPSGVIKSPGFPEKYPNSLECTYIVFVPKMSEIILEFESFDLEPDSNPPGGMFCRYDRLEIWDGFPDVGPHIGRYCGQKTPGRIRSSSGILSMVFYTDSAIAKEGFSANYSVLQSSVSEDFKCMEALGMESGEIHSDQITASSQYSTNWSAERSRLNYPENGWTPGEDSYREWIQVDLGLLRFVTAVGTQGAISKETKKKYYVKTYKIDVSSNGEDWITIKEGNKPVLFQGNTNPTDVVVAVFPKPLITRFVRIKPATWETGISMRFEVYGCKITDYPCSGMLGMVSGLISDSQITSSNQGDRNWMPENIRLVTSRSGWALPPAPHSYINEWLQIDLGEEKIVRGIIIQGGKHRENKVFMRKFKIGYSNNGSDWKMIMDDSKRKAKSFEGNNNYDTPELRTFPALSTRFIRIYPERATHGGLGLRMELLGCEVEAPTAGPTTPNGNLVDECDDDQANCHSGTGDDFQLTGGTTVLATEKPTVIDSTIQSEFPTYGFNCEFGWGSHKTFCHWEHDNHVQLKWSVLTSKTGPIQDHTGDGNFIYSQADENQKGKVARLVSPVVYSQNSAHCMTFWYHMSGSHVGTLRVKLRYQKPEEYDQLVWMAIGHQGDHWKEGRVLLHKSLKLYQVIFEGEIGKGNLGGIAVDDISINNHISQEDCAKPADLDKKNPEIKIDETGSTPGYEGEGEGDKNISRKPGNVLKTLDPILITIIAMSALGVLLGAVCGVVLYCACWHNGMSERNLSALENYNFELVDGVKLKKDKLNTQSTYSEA
Numbers stand for hits; n = inactive; x = no result shown. An excerpt weighted towards active compounds, which were near 1.8% of everything screened.

SMILES	iPSC survival up	ARNT TACC3 PPI	GSIS activator	ABCB6 inh 2	CendR NRP1 mod
O=C(O)CCCN1C(=O)/C(=C/c2ccc(-c3nc4ccccc4s3)o2)SC1=S	n	n	x	63	n
C[C@H](CO)N1C[C@H](C)[C@@H](CN(C)C(=O)Nc2cccc3ccccc23)Oc2ccc(NC(=O)C3CCCCC3)cc2CC1=O	x	n	n	x	x
Cn1nnnc1Sc1ncnc2scc(-c3ccc(F)cc3)c12	n	n	60.7	n	n
CC1(C)Cc2c(sc3ncnc(NN)c23)CO1	n	47	n	n	n
O=C(Nc1ccc2nsnc2c1)N1CCCCC1	n	n	x	n	n
O=C(C[C@@H]1CC[C@@H]2[C@H](COC[C@H](O)CN2CCc2ccccc2)O1)NCc1ccc(Oc2ccccc2)cc1	x	n	n	x	x
COCC(=O)Nc1ccc2c(c1)OC[C@H](C)N(CC1CC1)C[C@@H](C)[C@@H](OC)CN(C)C2=O	x	n	n	x	x
O=C(NCC(=O)N1CCC(Cc2ccccc2)CC1)c1ccccc1F	n	x	x	n	32.3
N/C(=N\OC(=O)c1ccccc1Br)c1ccc([N+](=O)[O-])cc1	n	n	n	n	n
CCCC(=O)Nc1ccc2c(c1)OC[C@@H](C)N(C(=O)CN(C)C)C[C@H](C)[C@@H](OC)CN(C)C2=O	x	n	n	x	x
COc1cccc(NC(=O)CN(C)C(=O)CN2C(=O)NC(C)(c3ccc(C)cc3)C2=O)c1 (stereo not given)	n	n	n	n	19
Cc1ccccc1NC(=O)CCC(=O)N/N=C/c1cc([N+](=O)[O-])ccc1O	n	n	n	n	n
O=C(OC1CCOC1=O)c1cc(-c2cccs2)nc2ccccc12 (stereo not given)	n	n	58.9	n	n
COC1=C(c2ccccc2)C(=O)c2ccccc2C1=O	n	x	n	n	32.1
CC(CN1CCCCC1)OC(=O)c1ccc(Cl)cc1Cl (stereo not given)	n	n	x	n	22
O=C(NCC[C@@H]1CC[C@@H](NC(=O)C2CCCCC2)[C@@H](CO)O1)Nc1ccc(Cl)cc1	x	n	n	x	x
COc1ccc(C(=O)N2CCC(C(=O)NCc3ccccn3)CC2)cc1	n	n	n	n	35
O=C(NCc1cccnc1)c1ccc(N2CCOCC2)c([N+](=O)[O-])c1	n	n	n	n	n
O=c1cc(CSc2ccc(Cl)cc2)nc(-c2ccccc2)[nH]1	n	n	n	n	n
CCCC#Cc1cnc2c(c1)C(=O)N([C@@H](C)CO)C[C@H](C)[C@@H](CN(C)C(=O)C1CCCCC1)O2	x	x	n	x	x
CCN(CC)C(=O)Cn1c(=O)oc2ccccc21	n	n	42	n	n
CO[C@H]1CN(C)C(=O)c2ccc(NC(=O)c3ccc(-c4ccccc4)cc3)cc2OC[C@@H](C)NC[C@H]1C	x	n	n	x	x
N#CCSc1nc2ccccc2c(=O)n1C1CCCCC1	n	n	53	n	n
CCOC(=O)Cc1csc(NC(=O)Nc2ccc(Cl)cc2)n1	n	n	n	n	26
CCOC(=O)C1(Cc2ccccc2Cl)CCN(C(=O)CN2CCOC2=O)CC1	n	n	n	n	23
SMILES	iPSC survival up	ARNT TACC3 PPI	GSIS activator	ABCB6 inh 2	CendR NRP1 mod
O=C(C[C@H]1CC[C@H](NS(=O)(=O)c2ccccc2)[C@H](CO)O1)N1CCC(Cc2ccccc2)CC1	x	x	n	x	x
COC(=O)c1cc(=O)n(C2CC2)c(=NC2CC2)s1	n	n	76.1	n	n
Cn1c(SCC(=O)Nc2nccs2)nnc1-c1ccccn1	n	n	n	n	n
CC(C)CN(C(=O)Cn1c(C(F)(F)F)nc2ccccc21)C1CCS(=O)(=O)C1 (stereo not given)	n	n	n	n	n
CCn1c(Cc2ccccc2)nnc1SCC(=O)Nc1ccc2c(c1)OCO2	n	n	x	n	n
CC1CCN(C(=O)c2[nH]cnc2C(=O)NC2CCN(C(=O)OC(C)(C)C)CC2)CC1	n	n	n	n	29.2
COc1ccc(S(=O)(=O)Nc2cccc3c2O[C@H](CN(C)S(=O)(=O)c2ccc(OC)cc2)[C@@H](C)CN([C@@H](C)CO)C3=O)cc1	x	x	n	x	x
C[C@H](CO)N1C[C@H](C)[C@@H](CN(C)S(=O)(=O)c2ccc(Cl)cc2)Oc2ccc(NC(=O)CCCCCC(=O)Nc3ccccc3N)cc2CC1=O	x	x	n	x	x

Compound activity (PubChem)
